Compound activity as filed in PubChem.
IL-1B inflam inh: inhibitors of inflammasome signaling (IL-1 beta secretion); THP-1 LPS/ATP IL-1B secretion, AlphaLISA, 16 h; active compounds read low; activity change, % at 57.5 µM; 360,000 compounds, 4.7% hits; in the data active means activity change below about -50%; inconclusive means mostly about -30% to -49%
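THP-1 cells pretreated 1 hr with compounds (up to 57.5 uM final), then stimulated with LPS (250 ng/mL final) plus ATP (1.25 mM final); secreted IL-1B measured by AlphaLISA after 16 hr, decreased signal indicating inhibition.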
12-LOX inh: blocks human arachidonate 12S-lipoxygenase. 580,000 compounds, 1.1% hits. AID 1671190. purified 12hLO, xylenol orange hydroperoxide absorbance. Potency, µM (series often up to 108 µM), for the others: at the top dose activity change, negative = inhibition, usual class: inhibitors; further: potency means the concentration at half of the fitted maximal effect
Target sequence (P18054 whole entry, looked up): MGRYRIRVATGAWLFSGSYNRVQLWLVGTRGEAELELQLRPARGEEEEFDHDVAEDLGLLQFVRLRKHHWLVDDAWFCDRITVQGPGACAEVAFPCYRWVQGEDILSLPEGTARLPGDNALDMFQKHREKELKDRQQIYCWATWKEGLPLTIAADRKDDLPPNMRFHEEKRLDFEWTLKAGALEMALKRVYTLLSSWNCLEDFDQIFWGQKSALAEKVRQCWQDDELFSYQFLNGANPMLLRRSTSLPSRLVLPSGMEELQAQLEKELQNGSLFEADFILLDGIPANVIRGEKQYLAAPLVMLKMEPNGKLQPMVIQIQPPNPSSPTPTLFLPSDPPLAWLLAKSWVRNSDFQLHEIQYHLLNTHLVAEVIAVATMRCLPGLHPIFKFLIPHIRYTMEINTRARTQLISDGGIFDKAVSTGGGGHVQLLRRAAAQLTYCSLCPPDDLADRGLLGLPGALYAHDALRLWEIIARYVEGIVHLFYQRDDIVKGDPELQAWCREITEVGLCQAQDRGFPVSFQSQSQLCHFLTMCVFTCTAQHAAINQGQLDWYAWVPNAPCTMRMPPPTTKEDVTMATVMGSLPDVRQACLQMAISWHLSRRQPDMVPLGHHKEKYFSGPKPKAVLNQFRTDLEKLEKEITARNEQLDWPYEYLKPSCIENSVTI
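Purified human 12hLO (150 nM final) in 25 mM Hepes, 0.01% Triton X-100, pH 7.0 was preincubated 15 min at room temperature with compound. Then 40 uM arachidonic acid was added, 30 min. Hydroperoxide was read by Fe-XO absorbance ratio 573/405 nm.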
HT1080 IDH1KD tx: HT-1080 IDH1 knockdown cell toxicity (counter line); HT-1080 IDH1 knockdown viability, ATP luminescence, 48 h; Potency, µM (series often up to 46.1 µM), inactives show at the top dose activity, negative = toxicity, usual class: cytotoxic; 360,000 compounds, 2% hits; AID 686971;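 further: potency means the concentration at half of the fitted maximal effect; 0% = DMSO wells and -100% = cell-free medium wells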
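HT-1080-IDH1KD cells (IDH1 knocked down), 750/well in RPMI with 5% FBS, treated with compound 48 h at 37 degrees C. Viability by CellTiter-Glo luminescence, normalised to DMSO and no-cell wells; concentration-response curves classed.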
TDP1 cell noCPT: qHTS for Inhibitors of human tyrosyl-DNA phosphodiesterase 1 (TDP1): qHTS in cells in absence of CPT. DT40 Tdp1-/- hTDP1 cells, no CPT, ATP luminescence, 48 h. Potency, µM (highest dose often 46.2 µM), inactives show top-dose activity change, negative = growth inhibition, actives largely listed as inhibitors. AID 686978, 2013. 420,000 compounds, 15% hits; further: potency means the concentration at half of the fitted maximal effect; nearly all actives have a fitted effect of over 55% in size
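Growth kinetics read by CellTiter-Glo luminescence after ≥48 hr at 37 °C. Cells: DT40 Tdp1-/- stably carrying human TDP1, 400 per well, compound exposure in the absence of CPT (DMSO vehicle).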
HT1080NT lethal: kills 2HG-producing HT-1080-NT fibrosarcoma cells. HT-1080-NT fibrosarcoma viability, CellTiter-Glo ATP luminescence, 48 h. Potency, µM (doses to about 46.1 µM), for the others: top-dose activity, negative = less viability, actives largely listed as cytotoxic. 360,000 compounds, 1.6% hits. AID 686970;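 further: NT is the 2HG producing partner of a matched IDH1 knockdown line; potency means the concentration at half of the fitted maximal effect; 0% = DMSO-treated cells and -100% = media-only wells without cells; nearly all actives have a fitted effect of over 55% in size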
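Compounds were tested in concentration-response format on HT-1080-NT cells for 48 hours at 37 degrees C. Cell viability came from CellTiter-Glo luminescence; curves were classified by r2, response magnitude and activity.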
DT40 TDP1 CPT: growth inhibition of DT40 Tdp1-/-;hTDP1 cells with camptothecin (screen for TDP1 inhibitors); AID 686979; 420,000 compounds, 12% hits; chicken DT40 Tdp1-/-;hTDP1 cells + 20 nM CPT, ATP luminescence, 48 h; Potency, µM (series often up to 46.2 µM), without a hit: at the highest dose activity change, negative = growth inhibition, most hits filed as inhibitors; further: potency means the concentration at half of the fitted maximal effect; nearly all actives have a fitted effect of over 55% in size
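Cell growth measured by CellTiter-Glo luminescence after a minimum 48 h, 37 C compound exposure with 20 nM CPT in Tdp1-knockout DT40 cells stably expressing hTDP1, seeded 400/well; qHTS titration format.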
* marks the source's active call; other numbers are inactive results; ? = inconclusive; / = not tested or not shown; ! = repeats disagree; [ ] = dose if it differs, or a comment. The sample as a whole holds a higher share of hits than the screen did. Unless noted, the call rests on the fitted dose curve; in most records, active means well fitted curve in the direction sought with a large enough effect; inconclusive means small, poorly fitted or top-dose-only effect, or another doubt; inactive means no such curve, though single readings can be large; an effect the other way counts as inactive or inconclusive. Unless noted, on the % scale 0 is the no-effect control and ±100 the full control effect.

SMILES	IL-1B inflam inh	12-LOX inh	HT1080 IDH1KD tx	TDP1 cell noCPT	HT1080NT lethal	DT40 TDP1 CPT
O=C(N/N=C/c1[nH]c2ccccc2c1Cl)c1cccc(Br)c1	-84*	?	-1%	?	-7%	4%
COc1cc(C2CC(=O)Nc3c(-c4cccc(F)c4)nsc32)c(OC)c2c1OCO2 (stereo not given)	/	-3%	/	/	/	/
CC(C)(C)c1csc(N/N=C/c2cccnc2)n1	-99*	?	-16%	1%	0%	21%
Cc1cccn2c(=O)c(/C=C3\SC(=S)NC3=O)c(NCCCN3CCOCC3)nc12	-83*	-15%	5%	23µM*	0%	?
O=C(NCc1ccccn1)C1CCCN(C2CCN(S(=O)(=O)C3CC3)CC2)C1 (stereo not given)	/	10%	/	/	/	/
CC(=O)Nc1ccc(N=Cc2c(O)c(C(=O)Nc3ccccc3)cc3ccccc23)cc1	57	-24%	?	16µM*	-28%	?
O=C1CCN(C(=O)c2cccc3[nH]ccc23)CCCC(C(=O)NCc2ccccc2)CCN1 (stereo not given)	/	13%	/	/	/	/
CCCOc1ccc(CNC(=O)[C@@]23CCCC[C@H]2N(C)C(=O)CC3)cc1	/	19%	/	/	/	/
Cc1ccc(S(=O)(=O)N2CCc3cc(C(=O)N(C)Cc4ccccc4)ccc32)cc1	/	-21%	/	13µM*	/	15µM*
COC(=O)c1ccccc1-c1ccc(C=O)o1	9	0%	12%	-5%	12%	-17%
Cc1ccc(NC(=O)CSCC(=O)N(C)CC(=O)Nc2ccccc2C(F)(F)F)cc1	19	?	7%	-2%	-1%	13%
COc1ccccc1NC(=O)C(=O)NCc1ccc(C)cc1	/	-14%	/	/	/	/
CC(=O)C1=C(O)C=C2Oc3c(C(C)=O)c(O)c(C)c(O)c3C2(C)C1=O (stereo not given)	/	?	/	10%[9.04 µM]	/	-5%[9.04 µM]
Cc1ccc(C2CC(C(F)(F)F)n3nc(C(=O)Nc4c(C)n(C)n(-c5ccccc5)c4=O)cc3N2)cc1 (stereo not given)	-7	-27%	-10%	?	-18%	?
COc1ccccc1-c1c(C)oc2c(CN3CCN(CCO)CC3)c(O)ccc2c1=O	-6	-18%	1%	-4%	-1%	-13%
CCn1c(/C=C/c2c[nH]c3ccccc23)nc2ccccc2c1=O	35	-22%	-17%	3.3µM*	?	?
C=CCN(CC(=O)NC(N)=O)Cc1ccc(OC)cc1	/	-1%	/	/	/	/
Cc1ccc(NS(=O)(=O)c2cc(OCC(N)=O)c(C)cc2Cl)cc1C	31	?	-16%	?	-15%	20µM*
CS(=O)(=O)c1ccc2nc(NC(=O)CC3CCCC3)sc2c1	-25	-23%	?	13µM*	-29%	?
Cc1ccc(C(C(=O)NCc2ccco2)N(C(=O)CNC(=O)c2cccs2)c2c(C)cccc2C)cc1 (stereo not given)	-22	?	12%	?	12%	?
Cc1nc2ccc(Cl)cc2cc1C(=O)NCc1cccnc1-n1cncn1	/	-3%	/	/	/	/
N#Cc1ccc(COC(=O)c2ccccc2SCC2CCCO2)cc1 (stereo not given)	/	17%	/	/	/	/
CCOc1c(Br)cc(C2CC(=O)Nc3cc4c(cc32)OCO4)cc1OC (stereo not given)	/	-6%	/	4.6µM*	/	2.9µM*
CC(=O)c1ccc(N2CCN(S(=O)(=O)c3ccc4c5c3CC(=O)N5CC(C)S4)CC2)cc1 (stereo not given)	1	/	5%	21µM*	0%	21µM*
COc1ccc(C(=O)Nc2sc3c(c2C#N)CCN(C(C)=O)C3)cc1	-25	-7%	5.8µM*	4.1µM*	8.2µM*	3.3µM*
SMILES	IL-1B inflam inh	12-LOX inh	HT1080 IDH1KD tx	TDP1 cell noCPT	HT1080NT lethal	DT40 TDP1 CPT
COc1ccccc1CNC(=O)C1(C)CCN1C(=O)Cc1ccc(-c2ccccc2)cc1 (stereo not given)	-23	-12%	?	15µM*	?	16µM*
COc1cc(=O)n2c(c1C(=O)Nc1ccc(Br)cc1F)CCCC2	/	20µM*	/	/	/	/
Cc1oc(-c2ccccc2F)nc1CS(=O)(=O)CC(=O)N1CCN(c2ccc(Cl)cc2)CC1	/	0%	/	21µM*	/	26µM*
Cc1ccnc(Nc2nc(-c3ccc(O)cc3)cs2)c1	-21	?	-28%	-27%	-18%	1%
CN(C)c1ccc(/C=C/c2cc[n+](C)cc2)cc1	0	1µM*	?	5.2µM*	-22%	6.5µM*
Cc1cccc(-c2noc(CN(C)C(=O)COc3ccc4ccccc4c3Br)n2)c1	/	2%	/	/	/	/
CCCCc1nn2c(=O)cc(COC(=O)c3cccc(NC(=O)c4cccs4)c3)nc2s1	/	-19%	/	-25%	/	-7%
Cc1ccc(-c2nnn(CC(=O)N(Cc3ccco3)C(C(=O)NC(C)(C)C)c3ccc(C)o3)n2)o1 (stereo not given)	-23	-7%	-9%	21µM*	0%	16µM*
Nc1nc2ccccc2n1/N=C/c1ccc(Br)cc1	11	-1%	10%	16µM*	7%	?
CC1(C)COCN1S(=O)(=O)c1ccc(C(=O)Nc2nnc(-c3ccc(Cl)s3)o2)cc1	61	/	2.8µM*	4.5µM*	?	4µM*
COC(CNC(=O)C(C)(C)C)c1ccccc1 (stereo not given)	/	7%	/	/	/	/
Cc1ccc(NC(=O)CN(C)CC(=O)Nc2ccc(N3CCOCC3)cc2)cc1F	-8	?	-7%	?	5%	-30%
CC/C=C/C(=O)N1CC2(CC(c3cccc(NC(=O)COc4ccc(Cl)cc4)c3)=NO2)C[C@H]1C(N)=O (stereo not given in full)	?	-6%	-2%	?	0%	29µM*
CCN(CC)S(=O)(=O)c1cccc(NC(=O)c2ccc(Br)cc2)c1	-70*	-15%	-7%	21µM*	-9%	?
